High-throughput results deposited in PubChem BioAssay by National Center for Advancing Translational Sciences (NCATS).
DT40 TDP1 no CPT: qHTS for Inhibitors of human tyrosyl-DNA phosphodiesterase 1 (TDP1): qHTS in cells in absence of CPT; 15% of 420,000 active; DT40 Tdp1-/- hTDP1 cells, no CPT, ATP luminescence, 48 h; AID 686978, 2013; Potency, µM (doses to about 46.2 µM), inactives show at the top dose activity change, negative = growth inhibition, most hits filed as inhibitors; note: potency is the fitted concentration of half-maximal effect; % is set by controls: 0 for no effect and ±100 for the full control effect; nearly all actives have a fitted effect of over 55% in size
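Growth of hTDP1-complemented DT40 Tdp1-knockout cells is measured by ATP luminescence after at least 48 hr compound exposure at 37 °C, with DMSO substituting for the 20 nM CPT used in the parallel screen.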
DT40 TDP1 CPT: growth inhibition of DT40 Tdp1-/-;hTDP1 cells with camptothecin (screen for TDP1 inhibitors) | Potency, µM (highest dose often 46.2 µM), for inactives: at the highest dose activity change, negative = growth inhibition, hits mostly inhibitors | 12% of 420,000 active | chicken DT40 Tdp1-/-;hTDP1 cells + 20 nM CPT, ATP luminescence, 48 h; note: potency is the fitted concentration of half-maximal effect; % is set by controls: 0 for no effect and ±100 for the full control effect; nearly all actives have a fitted effect of over 55% in size
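Cell growth measured by CellTiter-Glo luminescence after a minimum 48 h, 37 C compound exposure with 20 nM CPT in Tdp1-knockout DT40 cells stably expressing hTDP1, seeded 400/well; qHTS titration format.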
TGFb SMAD3 inh: TGF-b pathway inhibition. HepG2 CAGA-GFP TGF-b/SMAD3 reporter, GFP fluorescence, 18 h; TGF-beta stimulated, 500 pg/mL final. 1.2% of 410,000 active. Potency, µM (series often up to 46.1 µM), without a hit: top-dose activity, negative = inhibition, most hits filed as inhibitors; note: potency is the fitted concentration of half-maximal effect; % is set by controls: 0 for no effect and ±100 for the full control effect; nearly all actives have a fitted effect of over 65% in size
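First, reporter cells (HEPG2 CAGA-GFP) rested 2 h at 37 degrees C. Next, compounds were pinned in and TGF-beta added to 500 pg/mL final. After 18 h, GFP was imaged per cell and summed per well.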
IL-1B inflam inh: inhibitors of inflammasome signaling (IL-1 beta secretion); THP-1 LPS/ATP IL-1B secretion, AlphaLISA, 16 h; stronger effect = lower value; activity change, % at 57.5 µM; 4.7% of 360,000 active; AID 743279; in the data active = activity change below about -50%; inconclusive = mostly about -30% to -49%; note: % is set by controls: 0 for no effect and ±100 for the full control effect
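THP-1 cells pretreated 1 hr with compounds (up to 57.5 uM final), then stimulated with LPS (250 ng/mL final) plus ATP (1.25 mM final); secreted IL-1B measured by AlphaLISA after 16 hr, decreased signal indicating inhibition.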
TDP1 inh: blocks human tyrosyl-DNA phosphodiesterase 1 | Q9NUW8 | recombinant TDP1, AlphaScreen DNA substrate cleavage | Potency, µM (doses to about 130 µM), without a hit: at the top dose activity change, negative = inhibition, most hits filed as inhibitors | 0.28% of 350,000 active; note: potency is the fitted concentration of half-maximal effect; % is set by controls: 0 for no effect and ±100 for the full control effect; nearly all actives have a fitted effect of over 40% in size
Target sequence (Q9NUW8 whole entry, looked up): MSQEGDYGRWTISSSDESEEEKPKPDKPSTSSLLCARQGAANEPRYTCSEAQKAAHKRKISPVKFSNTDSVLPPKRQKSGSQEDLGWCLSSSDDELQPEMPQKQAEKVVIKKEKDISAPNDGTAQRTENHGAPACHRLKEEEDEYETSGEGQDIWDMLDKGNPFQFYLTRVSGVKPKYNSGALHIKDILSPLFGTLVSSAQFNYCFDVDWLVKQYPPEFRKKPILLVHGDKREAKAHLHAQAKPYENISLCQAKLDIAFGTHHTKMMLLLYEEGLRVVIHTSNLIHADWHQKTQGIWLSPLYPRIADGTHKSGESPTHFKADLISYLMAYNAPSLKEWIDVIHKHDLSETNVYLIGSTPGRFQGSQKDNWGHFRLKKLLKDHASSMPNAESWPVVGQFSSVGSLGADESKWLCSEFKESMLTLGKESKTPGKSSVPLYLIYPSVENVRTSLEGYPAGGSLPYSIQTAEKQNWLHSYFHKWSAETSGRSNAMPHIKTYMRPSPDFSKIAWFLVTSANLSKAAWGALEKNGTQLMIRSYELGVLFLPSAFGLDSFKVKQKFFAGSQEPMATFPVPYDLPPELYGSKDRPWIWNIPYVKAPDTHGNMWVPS
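Compounds were preincubated with Tdp1 (1 nM final) for 15 min at room temperature before substrate (15 nM final) started a 5 min reaction; beads (10 ug/ml final) were then added for 10 min before AlphaScreen detection.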
HepG2 viability: counter-screen for TGF-b inhibitors: cytotoxicity in HepG2 cells; 0.76% of 410,000 active; Potency, µM (titrated, usually from 46.1 µM), for inactives: at the top dose activity change, negative = cytotoxicity, actives largely listed as cytotoxic; AID 588856; HepG2 CAGA-GFP viability, ATP luminescence, 18 h; note: potency is the fitted concentration of half-maximal effect
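CellTiter-Glo luminescence gave cytotoxicity after 18 hours at 37 degrees C. The cells were HepG2 CAGA-GFP in 1% FBS DMEM, stimulated with 500 pg/mL TGF-beta after compound addition. %Activity was normalised to no-cell wells (complete cell-killing) and DMSO (no toxicity), and curves were fitted and classified.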
* = called active by the depositor; ? = inconclusive; · = not tested or not shown; [ ] = dose if it differs, or a comment. Most compounds without a hit are left out; they make up all but 19% or so of the library. Unless noted, calls come from the whole dose curve; as a rule, active = well fitted curve in the direction sought with a large enough effect; inconclusive = small, poorly fitted or top-dose-only effect, or another doubt; inactive = no such curve, though single readings can be large; an effect the other way counts as inactive or inconclusive.

SMILES	DT40 TDP1 no CPT	DT40 TDP1 CPT	TGFb SMAD3 inh	IL-1B inflam inh	TDP1 inh	HepG2 viability
Cc1ccc(CNc2ncnc3ccc(-c4c(C)noc4C)cc23)cc1	·	·	·	·	10%	·
Cc1cccc(N2CCN(C(=O)c3cnn(-c4ccc(F)cc4F)c3C3CCN(C(=O)OC(C)(C)C)CC3)CC2)c1C	21µM*	21µM*	0%	·	0%	2%
CCCn1nc(NC(=O)C2CCCO2)c2cc3cccc(C)c3nc21 (configuration not stated)	15µM*	-26%	15%	-1	·	-10%
Cc1cccc(-c2cc3nc(C)cc(NCCCN(C)C)n3n2)c1	?	?	22%	-101*	3%	-34%
COc1cc2c(cc1OC)CN(C(=O)c1ccc([N+](=O)[O-])o1)CC2	?	?	13µM*	?	6%	-36%
Cc1nnc(NC(=O)c2ccc(F)c(S(=O)(=O)N3CCCCC3)c2)s1	-20%	-14%	1%	6	·	-28%
CCc1nc2c(OCCn3cccc3)cccn2c1N(C)C(=O)c1cccs1	-21%	?	-5%	-22	·	-5%
CCCCCCCN1CCN=C1N(C)C	16µM*	?	?	-3	·	-2%
Cc1ccc(C2CC(C(F)(F)F)n3ncc(C(=O)NCc4ccco4)c3N2)cc1 (configuration not stated)	?	-28%	-17%	-19	6%	-7%
COc1ccc(N(Cc2cccs2)C(=O)COc2cccc(Cl)c2)cc1	?	?	?	·	-12%	-24%
CCOC(=O)c1ccc(NC(=O)CC2C(=O)N(c3cccc(OC)c3)C(=O)N2Cc2ccc(OC)cc2)cc1 (configuration not stated)	?	21µM*	-15%	·	6%	-30%
OC(C[n+]1cccc(Br)c1)c1ccccc1 (configuration not stated)	-17%	-12%	-4%	·	·	-3%
CC(NC(=O)c1ccco1)c1nnc2n1CCN(Cc1ccc(Cl)cc1)CC2 (configuration not stated)	2%	13%[9.04 µM]	·	·	·	·
COC(=O)Cn1c(C(=O)N2CCCC2)cc2c1C[C@H]1CN(C(=O)c3ccccc3)[C@@](Cc3ccccc3)(C(=O)OC)[C@@H]21	·	·	·	·	9%	·
O=C(OC1CCOC1=O)c1ccccc1C(=O)c1ccc(Cl)c([N+](=O)[O-])c1 (configuration not stated)	-11%	?	?	-27	-10%	-52%
Cc1ccc(/C=C/c2nc3ccccc3[nH]2)o1	16µM*	23µM*	?	-73*	8%	-47%
Cc1cc2c(n1-c1ccc(C(=O)NCC(C)c3ccccc3)cc1)CCCC2 (configuration not stated)	15µM*	23µM*	?	·	4%	-62%
COc1ccc(NC(=O)CCCN2C(=O)CCn3nc(-c4cn(C)c5ccccc45)cc32)cc1	18µM*	23µM*	8%	·	7%	-2%
CC(C)Oc1ccc(CNC(=O)C2CCN(C(=O)N3CCOc4ccccc43)CC2)cc1	?	?	1%	17	·	-27%
CCOc1ccc(OCCOCCN2CCCC2)cc1	-22%	-20%	-3%	-3	3%	13%
CCCCc1nn2c(=O)cc(COC(=O)c3ccc(NC(=O)c4ccccc4Cl)cc3)nc2s1	-19%	-17%	-6%	·	6%	-14%
CCCCCN(C(=O)CCC(=O)OCc1cccc(F)c1)c1c(N)n(CCCC)c(=O)[nH]c1=O	-2%	2%	0%	-15	4%[0.505 µM]	-1%
COc1ccc2sc(-c3ccc(SC)cc3)c(-c3ccc(O)cc3)c2c1	?	?	?	-7	1%	13µM*
CCOC(=O)/C=c1/s/c(=C/c2ccc3cc(OC)ccc3c2)c(=O)n1CC(=O)NCC1CCCO1 (configuration not stated)	10µM*	16µM*	6%	0	·	15%
O=c1c2c(nc3c(-c4ccc(Cl)cc4)c[nH]n13)CCC2	4.6µM*	2.3µM*	?	53	10%	-25%
SMILES	DT40 TDP1 no CPT	DT40 TDP1 CPT	TGFb SMAD3 inh	IL-1B inflam inh	TDP1 inh	HepG2 viability
COc1ccc(CNC(C)C23CC4CC(CC(C4)C2)C3)c(OC)c1OC (configuration not stated)	15µM*	?	-10%	?	·	-34%
Cc1nn(-c2ccc(F)cc2)c(-n2cccc2)c1C(=O)N1CCN(c2ccc(F)cc2)CC1	·	·	18%	·	3%	-16%
Cc1ccc(C2(O)CN(c3ccccc3)C3=[N+]2CCS3)cc1 (configuration not stated)	?	?	1%	-76*	4%	-15%
Cc1ccc(F)cc1C(=O)N1CCCCC1c1cc(C(=O)Nc2ccc(F)c(Cl)c2)no1 (configuration not stated)	15µM*	21µM*	-13%	-19	·	-9%
O=C(Cc1nnc(CNC(=O)c2ccccc2)o1)Nc1cc(C(F)(F)F)ccc1Cl	·	·	·	·	0%	·
COCCCn1c(=N)c(C(=O)NC2CCCC2)cc2c(=O)n3ccccc3nc21	-1%	1%	20%	·	·	-21%
N#C/C(=C/C1=C(N2CCOCC2)C(=C/c2cccc([N+](=O)[O-])c2)/CC1)C(=O)Nc1ccccc1F	8.2µM*	10µM*	-8%	1	·	2%
CCCNC(=O)c1cc2c3ccccc3n(C)c2s1	-22%	-4%	-18%	3	8%	-28%
C[Si](C)(C)n1ccnc1	-6%	-1%	19%	32	·	-30%
Cc1ccc(C(=O)NC(C#N)=C(Cl)Cl)cc1	2.3µM*	?	?	-103*	5%	-106%
CC(=O)c1ccc(-c2cnc3c(NC=O)cc(-c4ccc(S(C)(=O)=O)cc4)cn23)cc1	7.3µM*	8.2µM*	-8%	-4	·	-2%
Cc1ccc(C(=O)CNc2ccccc2C)cc1	-9%	1%	-6%	-28	5%	7%
O=C(Nc1ccccc1)C(=O)Nc1ccccn1	-22%	-5%	0%	11	2%	-45%
Cc1ccc(S(=O)(=O)Oc2ccccc2/C=C2\SC(=O)NC2=O)cc1	-15%	8%	-23%	8	5%	-10%
O=C(CSc1nc(-c2ccccc2)nc2c1Cc1ccccc1O2)Nc1ccc(C(=O)O)cc1	-5%	6%	0%	47	4.5µM*	4%
